# From the supplement of paper PMC10127200
# Structures can show the parent of a compound that is named as a salt.
# Key:
# Test in all cases: Euclidean distance of Cell Painting phenotypic profile (signed KS, 77 features) to DMSO centroid (dimensionless distance); 5 or 10 uM (library dependent); higher = stronger phenotypic change vs DMSO (phenoactivity)
# Conditions in all cases: 48 h
# 786-O = test system: 786-O
# In short: (§1)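 Five cancer lines, together with a healthy fibroblast line, received library compounds for 48 h at a library-dependent 10 or 5 uM and 0.1% DMSO final. Harmony then derived 77 features from confocal 20X images (9 fields/well) of the stained cells, scoring each as a signed Kolmogorov-Smirnov statistic against same-plate vehicle wells. After plate-position correction, correlation weighting and replicate averaging at the top dose, phenoactivity was taken as each profile's Euclidean distance to the median vehicle profile.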
# A549 = test system: A549
# In short: as §1
# FB = test system: FB
# In short: as §1
# HEPG2 = test system: HEPG2
# In short: as §1
# OVCAR4 = test system: OVCAR4
# In short: as §1
# DU145 = test system: DU145
# In short: as §1
SMILES,Euclidean distance (786-O),Euclidean distance (A549),Euclidean distance (FB),Euclidean distance (HEPG2),Euclidean distance (OVCAR4),Euclidean distance (DU145)
CC(C)(C)[C@@H]1NC(=O)O[C@@H]2CCC[C@H]2OC/C=C/C(F)(F)c2nc3ccccc3nc2O[C@@H]2C[C@@H](C(=O)N[C@]3(C(=O)NS(=O)(=O)C4(C)CC4)C[C@H]3C(F)F)N(C2)C1=O [Glecaprevir],1.01,1.22,0.806,0.687,0.812,
CC/C=C\C/C=C\C/C=C\C/C=C\C/C=C\CCCC(=O)O [Eicosapentaenoic Acid],0.992,1.07,0.941,0.664,1.41,
Cc1c(OCC(F)(F)F)ccnc1C[S+]([O-])c1nc2ccccc2[nH]1 (stereo not given) [Lansoprazole],1.16,2.3,0.815,1.08,0.948,
CC(C)n1c(/C=C/C(O)CC(O)CC(=O)O)c(-c2ccc(F)cc2)c2ccccc21 (stereo not given) [Fluvastatin Sodium],3.02,2.4,3.84,1.86,2.29,
COc1ccc([C@@H]2Sc3ccccc3N(CCN(C)C)C(=O)[C@@H]2OC(C)=O)cc1 [Diltiazem HCl],0.663,1.04,0.788,0.773,0.53,
CC1(C)S[C@@H]2[C@H](NC(=O)[C@H](NC(=O)N3CCNC3=O)c3ccccc3)C(=O)N2[C@H]1C(=O)O [Azlocillin sodium salt],0.826,0.805,1.08,0.67,1.47,
CN(C)Cc1cccc(N/C(=C2\C(=O)Nc3cc(C(N)=O)ccc32)c2ccccc2)c1,1.11,1.06,2.56,,1.22,1.33
COc1ccc2c(c1)c(CC(=O)OCC(=O)O)c(C)n2C(=O)c1ccc(Cl)cc1 [Acemetacin],0.932,0.994,1.09,0.526,1.57,
CCn1cc(C(=O)O)c(=O)c2cnc(N3CCNCC3)nc21 [Pipemidic acid],1.47,0.855,1.02,0.639,1.13,
CCN(CC)CCOc1ccc(C(=C(Cl)c2ccccc2)c2ccccc2)cc1 [Clomifene citrate],4.89,3.99,3.36,4.07,3.4,
Cc1cc2c(C(N)=O)cccc2n1-c1nc2c(c(NCc3ccccc3)n1)COCC2,6.05,2.9,7.18,4.68,3.98,
S=C(N/N=C1/CCCc2cccnc21)N1CCN(c2ccccn2)CC1,3.03,3.6,3.2,2.23,1.11,
C=CC(=O)N1CC/C(=C\c2ccc(F)c([N+](=O)[O-])c2)C(=O)/C(=C/c2ccc(F)c([N+](=O)[O-])c2)C1,6.18,5.03,5.74,5.06,6.21,
CC(C)(C)CC(C)(C)c1ccc(O)c(Cc2ccc(Cl)cc2Cl)c1 [Clofoctol],1.64,1.84,1.21,0.886,1.7,
COCCOC(=O)C1=C(C)NC(C)=C(C(=O)OC/C=C/c2ccccc2)C1c1cccc([N+](=O)[O-])c1 (stereo not given) [Cilnidipine],2.22,1.04,1.29,1.61,1.46,
C[C@]12C=CC(=O)N[C@@H]1CC[C@@H]1[C@@H]2CC[C@]2(C)[C@@H](C(=O)Nc3cc(C(F)(F)F)ccc3C(F)(F)F)CC[C@@H]12 [Dutasteride],1.17,1.7,1.03,0.422,1.01,
Cc1c(C)c2c(c(C)c1O)CC[C@@](C)(CCC[C@H](C)CCC[C@H](C)CCCC(C)C)O2 [Vitamin E],0.972,1.04,0.892,0.644,1.43,
CN1CCc2nc(C(=O)N[C@@H]3C[C@@H](C(=O)N(C)C)CC[C@@H]3NC(=O)C(=O)Nc3ccc(Cl)cn3)sc2C1 [Edoxaban],1.02,0.603,0.835,0.275,0.602,
Cc1nnc(SCC2=C(C(=O)O)N3C(=O)[C@@H](NC(=O)Cn4cnnn4)[C@H]3SC2)s1 [Cefazolin],1.28,0.455,1.6,0.891,1.58,
CN(CCOc1ccc(NS(C)(=O)=O)cc1)CCc1ccc(NS(C)(=O)=O)cc1 [Dofetilide],0.968,1.19,1.24,0.609,1.02,
CN1c2ccccc2C(=O)N2CCc3c([nH]c4ccccc34)C21 (stereo in doubt) [Evodiamine],2.67,2.85,1.59,2.03,1.81,
Nc1cccc(-c2cc3c(Oc4cccc(O)c4)ncnc3[nH]2)c1,1.73,3.48,2.71,,3.29,1.62
CN1[C@@H]2CC[C@H]1C[C@@H](OC(=O)c1c[nH]c3ccccc13)C2 [Tropisetron HCl],0.839,1.16,1.16,0.825,0.93,
C[C@@H]1C[C@H]2[C@@H]3CCC4=CC(=O)C=C[C@]4(C)[C@@]3(Cl)[C@@H](O)C[C@]2(C)[C@@]1(OC(=O)c1ccco1)C(=O)CCl [Mometasone furoate],2.05,1.97,1.79,0.88,2.18,
Cc1ncc([N+](=O)[O-])n1CC(C)O (stereo not given) [Secnidazole],1.02,0.496,0.982,1.12,0.655,
